About 79,000 compounds went through this panel and 15% of them were active in at least one assay; those are over-represented in the sample as a whole. The source made the active and inactive calls. Cut-off read from the data, not from the text of the source: active = growth inhibition above about 70%; inactive = the rest.
What was measured:
[1] = NCI Yeast Anticancer Drug Screen. Data for the wt2 strain (AID 169);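 note: 0% = growth of vehicle-treated yeast cultures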; conditions: S. cerevisiae wt2 strain growth inhibition, stronger effect = higher value
How it was run: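 Treated yeast vs. vehicle-treated yeast: growth inhibition determined.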

[2] = NCI Yeast Anticancer Drug Screen. Data for the mlh1 rad18 strain (AID 175); conditions: S. cerevisiae mlh1 rad18 strain growth inhibition, stronger effect = higher value
How it was run: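 Steps: expose repair-defective yeast to compound; measure growth; express inhibition against vehicle-treated controls.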

[3] = NCI Yeast Anticancer Drug Screen. Data for the rad52 strain (AID 147);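 note: 0% = growth of vehicle-treated control cultures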; conditions: S. cerevisiae rad52 mutant growth inhibition, stronger effect = higher value
How it was run: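 Here a repair-compromised yeast strain receives each compound; its growth is then quantified and normalised to vehicle-only controls.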

[4] = NCI Yeast Anticancer Drug Screen. Data for the wt1 strain (AID 149);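 note: 0% = growth of vehicle-treated wt1 cultures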; conditions: S. cerevisiae wt1 strain (SPY 50644) growth inhibition, stronger effect = higher value
How it was run: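 Using yeast strain wt1, compound-induced growth inhibition was determined against vehicle-treated cultures.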

[5] = NCI Yeast Anticancer Drug Screen. Data for the rad50EPP+ strain (AID 151);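 note: 0% = growth of vehicle-treated control cultures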; conditions: S. cerevisiae rad50 mutant strain, stronger effect = higher value
How it was run: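 Read-out is yeast growth inhibition relative to vehicle; cells used were the rad50EPP+ strain.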

[6] = NCI Yeast Anticancer Drug Screen. Data for the mgt1 strain (AID 153); conditions: S. cerevisiae mgt1 mutant growth inhibition, stronger effect = higher value
How it was run: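 Measured: inhibition of mgt1 yeast growth by compound, normalized to vehicle-treated cultures.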

[7] = NCI Yeast Anticancer Drug Screen. Data for the rad50 strain (AID 155);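 note: 0% = growth of vehicle-only cultures of the same strain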; conditions: S. cerevisiae rad50 strain growth inhibition, stronger effect = higher value
How it was run: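 Relative growth inhibition (compound vs vehicle) was measured in yeast with a defined repair-gene alteration.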

[8] = NCI Yeast Anticancer Drug Screen. Data for the mec2-1 strain (AID 157); conditions: S. cerevisiae mec2-1 strain, stronger effect = higher value
How it was run: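 Using mec2-1 yeast: add compound, measure growth, express inhibition versus vehicle-treated cultures.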

[9] = NCI Yeast Anticancer Drug Screen. Data for the rad14 strain (AID 159);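 note: 0% = growth of vehicle-treated control cultures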; conditions: S. cerevisiae rad14 strain growth inhibition, stronger effect = higher value
How it was run: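 Screen for anticancer potential: a yeast strain altered in DNA damage repair is grown with compound, and reduced growth is quantified against vehicle controls.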

[10] = NCI Yeast Anticancer Drug Screen. Data for the sgs1 mgt1 strain (AID 161);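 note: 0% = growth of cultures given vehicle only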; conditions: S. cerevisiae sgs1 mgt1 strain, stronger effect = higher value
How it was run: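 This yeast growth screen uses a strain with defined DNA-repair lesions; compound-treated growth is compared with vehicle-treated growth.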

[11] = NCI Yeast Anticancer Drug Screen. Data for the CLN2oe strain (AID 163);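 note: 0% = growth of vehicle-only control cultures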; conditions: S. cerevisiae CLN2oe strain, stronger effect = higher value
How it was run: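 Whole-cell yeast growth assay. A strain engineered for altered cell-cycle control received compound, and inhibition relative to vehicle-treated cultures was recorded.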

[12] = NCI Yeast Anticancer Drug Screen. Data for the cln2 rad14 strain (AID 165);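 note: 0% = growth equal to vehicle treated cultures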; conditions: S. cerevisiae cln2 rad14 strain, stronger effect = higher value
How it was run: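 Yeast strain cln2 rad14, bearing defects in cell cycle control and DNA repair, serves as the test system; values reflect growth inhibition compared with vehicle.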

[13] = NCI Yeast Anticancer Drug Screen. Data for the bub3 strain (AID 167); conditions: S. cerevisiae bub3 mutant strain, stronger effect = higher value
How it was run: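 Screening used yeast with an engineered genetic alteration affecting cell cycle control. Compound-exposed cultures were compared with vehicle cultures, and reduced growth was taken as inhibition.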

[14] = NCI Yeast Anticancer Drug Screen. Data for the mlh1 strain (AID 171);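 note: 0% = growth of vehicle-treated control cultures of the same strain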; conditions: S. cerevisiae mlh1 strain growth inhibition, stronger effect = higher value
How it was run: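 A yeast strain with a defined genetic lesion serves as the test organism. Cultures receive compound or vehicle, and growth is measured.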

[15] = NCI Yeast Anticancer Drug Screen. Data for the sgs1 strain (AID 173);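 note: 0% = growth of vehicle-only control cultures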; conditions: S. cerevisiae sgs1 mutant, stronger effect = higher value
How it was run: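 A genetically defined yeast mutant is incubated with the test compound, and its growth is compared to that of the same strain given vehicle.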

[16] = NCI Yeast Anticancer Drug Screen. Data for the rad18 strain (AID 177); conditions: S. cerevisiae rad18 mutant growth inhibition, stronger effect = higher value
How it was run: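 Measured value is growth inhibition of a yeast strain bearing a DNA repair alteration, referenced to vehicle-treated cells.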

[17] = at 5.0 µM (retest, dose inferred, filed as 0.5)
[18] = at 50.0 µM (retest, dose inferred, filed as 5.0)

Measured: growth inhibition

O=C(O)C1CC(c2ccccc2)=NN1c1ccccc1 (centres undefined)
active: [1]; at 100.0 µM 98% | [2]; [18] 96% | [2]; at 50.0 µM 85.2%
inactive: [1]; at 1.2 µM -38% | [1]; at 3.7 µM -46% | [1]; at 11.0 µM -36% | [1]; at 33.0 µM 0% | [2]; [17] 52%

CCOC(=O)c1ccc(NC(=O)O/N=C(/Cl)C(C)C)cc1
active: [3]; at 100.0 µM 98% | [4]; at 100.0 µM 97% | [5]; at 100.0 µM 87% | [6]; at 33.0 µM 73% | [6]; at 100.0 µM 99% | [7]; [18] 92% | [7]; at 100.0 µM 98% | [8]; [18] 95% | [8]; at 50.0 µM 85.5% | [8]; at 100.0 µM 99% | [9]; at 100.0 µM 99% | [10]; [18] 98% | [10]; at 50.0 µM 81.8% | [11]; at 100.0 µM 97% | [12]; [18] 87% | [13]; [18] 97% | [13]; at 50.0 µM 76.6% | [13]; at 100.0 µM 98% | [14]; at 33.0 µM 84% | [14]; at 100.0 µM 99% | [15]; at 33.0 µM 93% | [15]; at 100.0 µM 99% | [2]; [18] 95% | [16]; at 100.0 µM 98%
inactive: [3]; at 1.2 µM -2% | [3]; at 3.7 µM 3% | [3]; at 11.0 µM 14% | [3]; at 33.0 µM 58% | [4]; at 1.2 µM -1% | [4]; at 3.7 µM -6% | [4]; at 11.0 µM -11% | [4]; at 33.0 µM -14% | [5]; at 1.2 µM 1% | [5]; at 3.7 µM 8% | [5]; at 11.0 µM 22% | [5]; at 33.0 µM 44% | [6]; at 1.2 µM -3% | [6]; at 3.7 µM -7% | [6]; at 11.0 µM -5% | [7]; at 1.2 µM -1% | [7]; at 3.7 µM 4% | [7]; [17] 5% | [7]; at 11.0 µM 7% | [7]; at 33.0 µM 48% | [7]; at 50.0 µM 55.4% | [8]; at 1.2 µM 1% | [8]; at 3.7 µM 1% | [8]; [17] -19% | [8]; at 11.0 µM 3% | [8]; at 33.0 µM 45% | [9]; at 1.2 µM -4% | [9]; at 3.7 µM -5% | [9]; at 11.0 µM -2% | [9]; at 33.0 µM 2% | [10]; [17] -12% | [11]; at 1.2 µM -2% | [11]; at 3.7 µM 2% | [11]; at 11.0 µM -5% | [11]; at 33.0 µM -22% | [12]; [17] 17% | [12]; at 50.0 µM 63.4% | [13]; at 1.2 µM 9% | [13]; at 3.7 µM 18% | [13]; [17] -7% | [13]; at 11.0 µM 28% | [13]; at 33.0 µM 55% | [14]; at 1.2 µM -6% | [14]; at 3.7 µM -4% | [14]; at 11.0 µM -4% | [15]; at 1.2 µM -3% | [15]; at 3.7 µM -4% | [15]; at 11.0 µM 28% | [2]; [17] -7% | [2]; at 50.0 µM 69.1% | [16]; at 1.2 µM -5% | [16]; at 3.7 µM -5% | [16]; at 11.0 µM -1% | [16]; at 33.0 µM 12%

COc1ccc([N+](=O)[O-])c2c(NCCCN(C)C)c3ccccc3nc12
active: [3]; at 33.0 µM 72% | [3]; at 100.0 µM 89% | [7]; [18] 90% | [7]; at 100.0 µM 71% | [8]; [18] 99% | [8]; at 100.0 µM 85% | [9]; at 33.0 µM 80% | [9]; at 100.0 µM 94% | [10]; [18] 79% | [12]; [18] 98% | [13]; [17] 91% | [13]; [18] 100% | [2]; [18] 98% | [16]; at 3.7 µM 82% | [16]; at 11.0 µM 90% | [16]; at 33.0 µM 93% | [16]; at 100.0 µM 95%
inactive: [3]; at 1.2 µM 15% | [3]; at 3.7 µM 30% | [3]; at 11.0 µM 58% | [4]; at 1.2 µM 1% | [4]; at 3.7 µM 1% | [4]; at 11.0 µM 3% | [4]; at 33.0 µM 9% | [4]; at 100.0 µM 23% | [5]; at 1.2 µM -3% | [5]; at 3.7 µM 3% | [5]; at 11.0 µM 13% | [5]; at 33.0 µM 22% | [5]; at 100.0 µM 45% | [6]; at 1.2 µM 2% | [6]; at 3.7 µM 2% | [6]; at 11.0 µM 6% | [6]; at 33.0 µM 10% | [6]; at 100.0 µM 42% | [7]; at 1.2 µM 5% | [7]; at 3.7 µM -1% | [7]; [17] 16% | [7]; at 11.0 µM 11% | [7]; at 33.0 µM 50% | [7]; at 50.0 µM 49.1% | [8]; at 1.2 µM 4% | [8]; at 3.7 µM 4% | [8]; [17] -3% | [8]; at 11.0 µM 12% | [8]; at 33.0 µM 47% | [8]; at 50.0 µM 12.9% | [9]; at 1.2 µM 4% | [9]; at 3.7 µM 10% | [9]; at 11.0 µM 29% | [10]; [17] 5% | [10]; at 50.0 µM 46.8% | [11]; at 1.2 µM -3% | [11]; at 3.7 µM 3% | [11]; at 11.0 µM 2% | [11]; at 33.0 µM 8% | [11]; at 100.0 µM 25% | [12]; [17] 42% | [12]; at 50.0 µM 66.2% | [13]; at 1.2 µM -2% | [13]; at 3.7 µM -2% | [13]; at 11.0 µM -4% | [13]; at 33.0 µM 1% | [13]; at 50.0 µM -29% | [13]; at 100.0 µM 9% | [1]; at 1.2 µM 1% | [1]; at 3.7 µM 2% | [1]; at 11.0 µM 5% | [1]; at 33.0 µM 17% | [1]; at 100.0 µM 38% | [14]; at 1.2 µM 0% | [14]; at 3.7 µM 2% | [14]; at 11.0 µM 4% | [14]; at 33.0 µM 19% | [14]; at 100.0 µM 45% | [2]; [17] 7% | [2]; at 50.0 µM 68.5% | [16]; at 1.2 µM 62%
